This note sets out measurements from PubChem BioAssay (NCI).

Molecules are shown by their SMILES. About 83,000 compounds went through this panel and 20% of them were active in at least one assay; those are over-represented in the sample as a whole.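 Method: cells in 96-well plates; compound added at one concentration; 48 h incubation; percent growth measured; values under 10 scored active.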 Unmarked numbers belong to inactive results. Calls of active or inactive are those of the source.

This test deals with HL-60(TB) leukemia. In words: NCI-60 one-dose screen, 48 h (100 = growth as untreated, 0 = no growth, -100 = all killed). The settings on record: 10 µM unless noted.
Take `O=C(Oc1cccc2cccnc12)c1ccccc1`: the growth is 93.7%.

As for `Cc1ccc2c(c1)C(C)Cc1c(ncnc1-n1cnc3cc(C)ccc31)N2C` (stereo not given), the growth was -22% (active). Under `COCCOCCOCc1n(Cc2ccc3ccccc3n2)c2ccccc2[n+]1Cc1ccc2ccccc2n1` stands -42.9% (active).

Consider `[2H]C([2H])([2H])Oc1c(F)cccc1/C=C/C(=O)/C=C(O)/C=C/c1cccc(F)c1OC([2H])([2H])[2H]`, for which the growth is 88.5%.

For the molecule `COc1ccc(NC(=O)COc2ccccc2)c(C(N)=O)c1`, the growth was -7.37% (active).

`Clc1ccc(C(SCc2ccccc2)SCc2ccccc2)cc1`: the growth was 97.6%. Under `Nc1nc(N)c2cc(CNc3ccc(C(=O)NC(CC(=O)O)C(=O)O)cc3)ccc2n1` (stereo not given) stands 19.4%; under `O=C1Cc2cc(CCN3CCN(c4nsc5ccccc45)CC3)c(Cl)cc2N1`, 108%. Under `O=C1N=C(N2CCOCC2)S/C1=C\c1cn(-c2ccccc2)nc1-c1ccccc1` stands 105%; under `COC(=O)C(CC(=O)c1ccc(-c2ccccc2)cc1)c1ccccc1` (stereo not given), 15.4%; under `CC(C)=CCc1cc2c(cc1O)C1=C(C(=O)C3=C(C1=O)S(=O)(=O)CCN3)C(C=C(C)C)O2` (stereo not given), -36% (active). Under `Cc1cc(NCCCN(C)C)c2ccc3c(ccc4c(NCCCN(C)C)cc(C)nc43)c2n1` stands -60.2% (active); under `O=C(CCNC(=O)c1nc(-c2ccccc2)n(-c2ccc(Cl)cc2)n1)NO`, 96.8%. With `O=c1oc2c(cnc3ccccc32)cc1-c1cccs1`, the growth was 98.2%.

In the case of `COc1cc(/C=C2\CCC/C(=C\c3cc(CN4CCCCC4)c(O)c(OC)c3)C2=O)cc(CN2CCCCC2)c1O`, the growth was 92.7%. The same measure for `O=C(O)/C(Br)=C/c1c[nH]c2ccc(Br)cc12`: 96.9%; for `O=C(Nc1ccc(Cl)cc1F)c1cc(Br)ccc1O`: -39.8% (active); for `CC(C)c1ccc(C(=O)Nc2sc3c(c2C(N)=O)CCC(=O)C3)cc1`: -11.5% (active). On to `NC(N)=Nc1ccc(/C=C2\C=Cc3ccccc32)cc1`, for which the growth was 61.6%. The same measure for `C=C1C(=O)O[C@H]2[C@H]1CC/C(C=Nc1ccc(C(F)(F)F)cc1N)=C\CC[C@@]1(C)O[C@@H]21`: -7.77% (active); for `CCN(CC)CCOc1ccc(Nc2ncc3cc(-c4ccc(O)cc4)c(=O)n(C)c3n2)cc1`: 40.2%; for `COc1cc2c(cc1OCCCN1CCN(CCCn3c4ccccc4c4ccccc43)CC1)N=C[C@@H]1CCCN1C2=O`: -44.8% (active). The same measure for `O=C(NCCNc1nccc(-c2c(-c3cccc(O)c3)nc3sccn23)n1)c1ccccc1O`: 59.8%; for `Clc1ccc(Nc2ccnc(N3CCN(c4ccnc5cc(Cl)ccc45)CC3)n2)cc1`: 72.1%; for `CC(C)COCC(CN(Cc1ccccc1)c1ccccc1)N1CCCC1` (stereo not given): 82.4%.

For `CCCC[N+](C)(N)CCCC`, the growth is 104%. Under `Oc1ccccc1/C=N/N=C/c1c(O)ccc2ccccc12` stands 51%. Under `COC(=O)N[C@H]1CCc2cc(OC)c(OC)c(OC)c2-c2ccc(SC)c(=O)cc21` stands -45.4% (active); under `Oc1ccc(CCC2CCCC(CCc3ccc(OCCF)cc3)N2)cc1` (stereo not given), 82%; under `CCCN1CCN(c2ccc3nc(-c4ccc5nc(-c6cc(OC)ccc6OC)[nH]c5c4)[nH]c3c2)CC1`, 106%. `C/C(=N\Nc1ccc([N+](=O)[O-])cc1[N+](=O)[O-])c1ccc(Br)cc1`: the growth was 101%. `CCCCCN1C=C/C(=C\C(=O)N(C)c2ccc(Oc3ccccc3)cc2)c2ccccc21`: the growth is 66.9%.

Turning to `OC(COc1cccc2ccccc12)CN1CCN(c2ccccc2)CC1` (stereo not given), the growth was 90.9%. For `Cc1c(C(=O)OCCCCOC(=O)c2c(C)n(C)c3scc[n+]23)[n+]2ccsc2n1C`, the growth is 87.1%. On to `Cc1c(-c2ccc(O)cc2)n(Cc2ccc(OCCN3CCCCCC3)cc2)c2ccc(O)cc12`, for which the growth is 74.6%.

`O=C1c2cc3c(cc2-c2c1c1ccc(F)cc1c(=O)n2CCCN1CCOCC1)OCO3`: the growth was 13.7%. The same measure for `N=C(N)c1ccc(-c2ccc(-c3ccc(Cl)c(Cl)c3)o2)nc1`: 15.1%.

In the case of `c1ccc2c(c1)nc(CN1CCOCC1)n1cc(N3CCCC3)nc21`, the growth was 83.4%. The same measure for `O=S(=O)(c1ccccc1)N1CCCN(c2nc(-c3ccccc3)nc3nc(-c4ccccc4)oc23)CC1`: 102%; for `COc1cccc2c1C(=O)c1c(O)c3c(c(O)c1C2=O)C[C@@](O)(C(C)=O)C[C@@H]3OC1CC(N)C(O)C(C)O1` (stereo not given in full): -63.3% (active).
